Most compounds without a hit are left out; they make up all but 1.4% or so of the library.
FadD28 FP inh: blocks FadD28 binding to the bisubstrate probe; fluorescence polarization; inhibition, % at 12.5 µM; actives 0.22% (n = 360,000); AID 588549; in the data active means inhibition above about 8.5%, passing the limit was not always enough
PrP UTR inh: suppresses PrP 5' UTR mRNA reporter expression; cell-based PrP 5' UTR mRNA reporter, plate reader; inhibition, % (test concentration not listed); actives 0.35% (n = 340,000); AID 488862; in the data active means inhibition above about 52%; further: 0 = median of the neutral control wells
Vc quorum ag-1: quorum light induction in luxS cqsA deficient V. cholerae; V. cholerae BH1578 lux reporter, luminescence, 6 h; actives 0.16% (n = 350,000); activation, % at 18.7 µM; in the data active means activation mostly above about 9.7%, no sharp cut-off
PriA SSB inh: K. pneumoniae PriA-SSBct interaction inhibition; AlphaScreen SSBct-PriA binding, biotinylated peptide; inhibition, % at 33 µM; actives 0.6% (n = 430,000); in the data active means inhibition mostly above about 37%, no sharp cut-off; inactive means mostly below about 20%;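 further: plate controls were negative control peptide for no effect and reference peptide for full effect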
PrPC TRFRET: cell surface PrPC inhibition, primary TR-FRET screen. P04156. TR-FRET read-out. inhibition, % at 13.8 µM. actives 0.43% (n = 370,000). AID 720596; in the data active means inhibition above about 24%; further: 0% = median of the test wells and 100% = reference compound wells
Vc quorum ag-2: induces V. cholerae light production without autoinducers. AID 602243. V. cholerae BH1578 lux reporter, luminescence, 6 h. 620 tested, under 10 active. activation, % at 50 µM. shares compounds with Vc quorum ag-1; call rule not given here
HeLa 24h tox: kills HeLa cells within 24 hours; shares compounds with Vc quorum ag-1; HeLa viability, CellTiter-Glo ATP luminescence; activity change, negative = cytotoxicity, % at 35 µM; 25 tested, under 10 active; AID 624140;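 active means signal drop with fitted half-maximal concentration at or below twice the highest valid dose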
* marks the source's active call; other numbers are inactive results; i = inactive; / = no result shown; + = active, no number.

SMILES | FadD28 FP inh | PrP UTR inh | Vc quorum ag-1 | PriA SSB inh | PrPC TRFRET | Vc quorum ag-2 | others
CCN(CC(=O)Nc1c(F)cccc1F)C(=O)c1ccc(C)c(S(=O)(=O)N2CCCCC2)c1 | 0 | -12 | 2 | -8 | / | 0
CCOC(=O)c1c(NC(=O)CN2CCN(CCN3C(=O)c4cccc5cccc(c45)C3=O)CC2)sc2c1CCCC2 | / | / | / | -2 | / | /
Cc1onc(-c2ccccc2)c1C(=O)n1cccn1 | -3 | -8 | 22* | -1 | -6 | 0
Cc1cccc(N2CCN(C(=O)Cn3cccc3C(=O)c3ccccc3)CC2)c1C | 0 | -4 | 21 | -4 | 2 | 0
CCC(Oc1ccccc1)C(=O)Nc1ccc(-c2nnc(-c3ccco3)o2)cc1 (stereo unspecified) | -8 | -42 | 17* | 7 | -1 | 0
Cc1cc(NC(=O)C(=O)NCC(O)(c2cccs2)C2CC2)no1 (stereo unspecified) | / | / | / | -7 | / | /
CC(=O)c1cccc(NC(=O)CSc2nc(=O)n(CCCN3CCOCC3)c3c2CCC3)c1 | 0 | -21 | 31* | 0 | 0 | 7
O=C(NCCOc1ccc(F)cc1)c1ccc(Cl)c([N+](=O)[O-])c1 | / | / | / | 12 | / | /
O=C(NC1CCC(Oc2ncccn2)CC1)C1OCCc2ccccc21 (stereo unspecified) | / | / | / | 0 | / | /
CC(C)CNC(=O)c1c2c(nc3ccccc13)-c1ccccc1CC2 | -3 | -17 | 17* | -5 | 2 | 0
CCOC(=O)c1nnn(-c2nonc2N)c1CN1CCc2ccccc2C1 | -1 | -14 | 12 | 8 | 8 | 1
COc1cccc(NC(=O)c2cnc(SCc3ccc(F)cc3)n(C)c2=O)c1 | / | / | / | -15 | / | /
CCCn1nnnc1NCc1ccccc1Cl | -3 | -32 | i | -25 | -3 | / | HeLa 24h tox=2
COc1ccc(C(=O)Nc2cccc(OC(=O)c3ccc(C)c(C)c3)c2)cc1 | 0 | -39 | i | -2 | 8 | /
COc1ccc(CCNCCC(c2ccccc2)c2ccccc2)cc1OC | -4 | / | 0 | / | -8 | /
COc1ccccc1NC(=O)CN1CCN(c2ccccc2F)CC1 | -2 | -3 | 35* | -24 | -2 | 96
Cc1ccc2cc(C(c3nnnn3C3CCCC3)N3CCN(c4ccc(F)cc4)CC3)c(=O)[nH]c2c1 (stereo unspecified) | -1 | -20 | 14 | 2 | -7 | 0
Cc1ccc(NC(=O)c2ccccc2Cl)cc1N1CCCCC1=O | / | / | / | -3 | / | /
CC[C@@](CNC(=O)C(=O)Nc1ccc(F)c(Cl)c1)(OC)c1ccccc1 | / | / | / | -1 | / | /
COc1ccc(-n2c(C)nc3ccc(NC(=O)c4ccc5ccccc5n4)cc3c2=O)cc1 | / | / | / | -16 | / | /
CCCCCCc1cc2cc(C(N)=O)c(=O)oc2cc1O | / | / | / | -3 | / | /
Cc1cc(NC(=O)/C=C/c2ccccc2)n(C)n1 | / | / | / | -10 | / | /
CCN(CC)c1ccc(C(=O)O)cc1 | -1 | -11 | 0 | -6 | 1 | /
COCCNC(=S)N(CCCO)Cc1cc2cc3c(cc2[nH]c1=O)OCCO3 | -2 | -24 | 389* | -5 | -1 | 2
c1ccc(-c2nc(-c3ccccn3)c(-c3ccccn3)nc2-c2ccccn2)nc1 | / | / | / | 27 | / | /
SMILES | FadD28 FP inh | PrP UTR inh | Vc quorum ag-1 | PriA SSB inh | PrPC TRFRET | Vc quorum ag-2 | others
CN(C)S(=O)(=O)c1cccc(NC(=O)COC(=O)c2ccc(Br)o2)c1 | 0 | -18 | 14 | 3 | 4 | 0
O=C(N/N=C/c1c(O)n(-c2ccccc2Cl)c(=O)c2ccccc12)c1cccnc1 | 7 | 0 | 0 | / | -2 | /
FC(F)Oc1ccccc1NC(=S)NCc1ccco1 | -4 | -23 | 12 | -8 | -3 | 0
O=C(Nc1nc(-c2ccccn2)cs1)c1ccc(Cl)s1 | -9 | 15 | 0 | 32 | 15 | /
CCc1cc(C(=O)N2CCN(C(=O)c3ccccc3)CC2)sc1C | -3 | -22 | 14 | 1 | 3 | 0
COc1ccccc1NC(=O)CN1CCN(C(=O)C2CCCO2)CC1 (stereo unspecified) | -4 | -7 | 22 | -4 | 5 | 6
O=C(Nc1cnoc1)[C@@H]1CC=CCC1 | / | / | / | -11 | / | /
Cc1ccc(Cn2c(SCC(C)C)nc3c2c(=O)[nH]c(=O)n3C)cc1 | -5 | 11 | 25* | -12 | -2 | 2
COc1c(C)cccc1C(=O)Nc1ccc(OCC(=O)N2CCOCC2)cc1C | -3 | -21 | 11 | -19 | -6 | 0
CCCCC(=O)NN=Cc1c(O)n(CCC2=CCCCC2)c(=O)[nH]c1=O | / | / | / | -4 | / | /
O=C(NCc1ccccc1)C(=O)NCC(O)C1CCCCC1 (stereo unspecified) | / | / | / | -1 | / | /
COC(=O)c1ccc(NC(=O)Cn2c3c(c(=O)n(C4CCCCC4)c2=O)CCC3)cc1 | / | / | / | 3 | / | /
CCCNC(=O)COC(=O)/C=C/c1ccco1 | -2 | -18 | + | -10 | -7 | i
COC(=O)N1CCc2ccc(NC(=O)c3c(F)cccc3F)cc2C1 | / | / | / | -3 | / | /
CN(Cc1cn[nH]c1-c1cc2ccccc2o1)CC1CCOCC1 | -1 | -40 | 25* | -17 | -12 | 1
COc1ccc(C(=O)NNC(=O)c2cc(C)nc3ccccc23)cc1 | -1 | -1 | -2 | -4 | -7 | /
O=C(Nc1nc(-c2ccc(F)cc2)cs1)c1ccc2c(c1)CCCC2 | / | / | / | -11 | / | /
Cc1ccc(NC(=O)C2COc3ccccc3O2)cc1 (stereo unspecified) | -1 | -82 | 0 | -31 | 3 | /
COc1ccccc1NC(=O)COC(=O)c1ccc(C)cc1 | / | / | / | / | / | / | HeLa 24h tox=-7
O=C(Nc1ccc(S(=O)(=O)C(F)F)cc1)c1cccc(S(=O)(=O)N2CCCCCC2)c1 | / | / | / | -1 | / | /
CC(C)NC(=O)c1ccc(-c2cccc(C(F)(F)F)c2)o1 | -1 | -5 | 33* | -11 | 3 | 0
CCCN1CCCc2cc(CCNC(=O)CCc3ccccc3)ccc21 | / | / | / | 62 | / | /
COc1ccc2c(c1OC)C(=O)N(c1nccs1)C2 | -1 | -30 | 12 | -12 | -1 | 0
CCOC(=O)N1CCc2nc(NC(=O)CCCS(=O)(=O)c3ccc(Cl)cc3)sc2C1 | / | / | / | 14 | / | /
Oc1c(Br)cccc1C=NNc1c(F)c(F)c(F)c(F)c1F | / | / | / | -5 | / | /
CCOCCCN1CC(C(=O)NCCc2ccc(C)cc2)CC1=O (stereo unspecified) | -5 | -5 | 17* | -12 | -3 | 0
Cc1ccc2occ(C(c3nnnn3Cc3ccccc3)N3CCOCC3)c(=O)c2c1 (stereo unspecified) | -1 | -37 | 25* | -4 | 1 | 1
CC(O)C(NS(=O)(=O)c1ccc(Cl)cc1)C(=O)OCC(=O)c1ccc2c(c1)NC(=O)CO2 (stereo unspecified) | -3 | -9 | 1 | 1 | 4 | /
O=C(COC(=O)c1ccc(Br)cc1)NC1CCCC1 | 1 | -14 | 131* | -18 | 12 | 58
C[C@H](NC(=O)c1ccco1)C(=O)Nc1ccc(S(=O)(=O)N2CCCC2)cc1 | -1 | -10 | 14 | -18 | -2 | 18
